Data taken from PubChem BioAssay (EPA / NIEHS).
Activity calls are given as the source filed them. Rule for the calls: active = hit-call score of the fitted dose curve at least 0.9, where 1 is the maximum; inactive = score below 0.9.

Test: Tanguay_ZF_120hpf_DP24: Oregon State University Tanguay Lab 24 Hour Post-fertilization zebrafish Assay for Delayed Development (AID 2284390)
Summary of the method: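 Dechorionated 5D wild-type zebrafish embryos exposed statically from 6 hpf, one per well, 0.64% DMSO final, 28 C, sealed and dark. Developmental progression scored at 24 hpf by brightfield as binary present/absent; dead embryos excluded.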

SMILES | AC50 | outcome
O=P(O)(O)OCCC(F)(F)C(F)(F)C(F)(F)C(F)(F)C(F)(F)C(F)(F)F | 57.9 µM (active) | –
NC(=O)C(F)(F)C(F)(F)C(F)(F)C(F)(F)F | – | inactive
FC(F)(F)C(F)(F)C(F)(F)C(F)(F)C(F)(F)CCI | – | inactive
O=C(O)C(F)(F)C(F)(F)C(F)(F)C(F)(F)C(F)(F)C(F)(F)C(F)(F)C(F)(F)Cl | – | inactive
FC(F)(F)C(F)(F)C(F)(F)C(F)(F)C(F)(F)C(F)(F)C(F)(F)C(F)(F)F | – | inactive
OCC(F)(F)C(F)(F)C(F)(F)C(F)F | – | inactive
FC(F)(F)C(F)(F)C(F)(F)C(F)(F)CCI | – | inactive
FC(F)(F)C(F)(F)C(F)(F)C(F)(F)C(F)(F)C(F)(F)C(F)(F)C(F)(F)CCS | – | inactive
FC(F)(F)C(F)(F)C(F)(F)C(F)(F)C(F)(F)C(F)(F)CC1CO1 (centres undefined) | – | inactive
O=C(O)C(F)(OC(F)(F)C(F)(OC(F)(F)C(F)(OC(F)(F)C(F)(F)C(F)(F)F)C(F)(F)F)C(F)(F)F)C(F)(F)F (centres undefined) | – | inactive
O=C(O)C(F)(OC(F)(F)C(F)(OC(F)(F)C(F)(F)C(F)(F)F)C(F)(F)F)C(F)(F)F (centres undefined) | – | inactive
O=C(O)C(F)(F)C(F)(F)C(F)(F)C(F)(F)F | – | inactive
N=C(N)C(F)(F)C(F)(F)C(F)(F)C(F)(F)C(F)(F)C(F)(F)C(F)(F)F | – | inactive
CC(C)(C)C(=O)CC(=O)C(F)(F)C(F)(F)C(F)(F)F | – | inactive
C=CC(=O)OCC(F)(F)C(F)(F)C(F)(F)C(F)(F)COC(=O)C=C | 28.1 µM (active) | –
O=C(O)C(F)(F)C(F)(F)C(F)F | – | inactive
Cc1ccc(S(=O)(=O)OCC(F)(F)C(F)(F)C(F)(F)C(F)(F)C(F)(F)C(F)F)cc1 | – | inactive

Test: Tanguay_ZF_120hpf_CRAN: Oregon State University Tanguay Lab 120 Hour Post-fertilization zebrafish Assay for Craniofacial Malformation (AID 2284397)
Summary of the method: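 Dechorionated Tropical 5D wild-type zebrafish embryos, one per well, were statically exposed from 6 to 120 hpf at 28C in 0.64% DMSO, with 5uM trimethyltin chloride as positive control. Craniofacial malformation was scored present/absent by brightfield microscopy, relative to DMSO.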

SMILES | outcome | AC50
O=P(O)(O)OCCC(F)(F)C(F)(F)C(F)(F)C(F)(F)C(F)(F)C(F)(F)F | inactive | –
NC(=O)C(F)(F)C(F)(F)C(F)(F)C(F)(F)F | inactive | –
FC(F)(F)C(F)(F)C(F)(F)C(F)(F)C(F)(F)CCI | inactive | –
O=C(O)C(F)(F)C(F)(F)C(F)(F)C(F)(F)C(F)(F)C(F)(F)C(F)(F)C(F)(F)Cl | – | 37.2 µM (active)
FC(F)(F)C(F)(F)C(F)(F)C(F)(F)C(F)(F)C(F)(F)C(F)(F)C(F)(F)F | inactive | –
OCC(F)(F)C(F)(F)C(F)(F)C(F)F | inactive | –
FC(F)(F)C(F)(F)C(F)(F)C(F)(F)CCI | inactive | –
FC(F)(F)C(F)(F)C(F)(F)C(F)(F)C(F)(F)C(F)(F)C(F)(F)C(F)(F)CCS | inactive | –
FC(F)(F)C(F)(F)C(F)(F)C(F)(F)C(F)(F)C(F)(F)CC1CO1 (centres undefined) | inactive | –
O=C(O)C(F)(OC(F)(F)C(F)(OC(F)(F)C(F)(OC(F)(F)C(F)(F)C(F)(F)F)C(F)(F)F)C(F)(F)F)C(F)(F)F (centres undefined) | inactive | –
O=C(O)C(F)(OC(F)(F)C(F)(OC(F)(F)C(F)(F)C(F)(F)F)C(F)(F)F)C(F)(F)F (centres undefined) | inactive | –
O=C(O)C(F)(F)C(F)(F)C(F)(F)C(F)(F)F | inactive | –
N=C(N)C(F)(F)C(F)(F)C(F)(F)C(F)(F)C(F)(F)C(F)(F)C(F)(F)F | inactive | –
CC(C)(C)C(=O)CC(=O)C(F)(F)C(F)(F)C(F)(F)F | inactive | –
C=CC(=O)OCC(F)(F)C(F)(F)C(F)(F)C(F)(F)COC(=O)C=C | inactive | –
O=C(O)C(F)(F)C(F)(F)C(F)F | inactive | –
Cc1ccc(S(=O)(=O)OCC(F)(F)C(F)(F)C(F)(F)C(F)(F)C(F)(F)C(F)F)cc1 | inactive | –
